# Laboratory results from the supplement of paper PMC11628255, “Interference of metal ions on the bioluminescent signal of firefly, Renilla, and NanoLuc luciferases in high-throughput screening assays” (Frontiers in Chemistry, 2024).
# ± gives the standard deviation of the averaged measurements.
# System: firefly luciferase (FLuc)
# Assay: residual bioluminescent signal relative to negative control without GSH; higher = less interference (more residual luciferase signal)
# Conditions: screening conditions buffer
# Description: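 Selected metal salts at 3-4 concentrations tested on purified FLuc, NLuc or RLuc in screening buffer with 0, 0.2 or 2 mM glutathione added; 10 min enzyme pre-incubation at RT, luminescence 10 min after substrate. Signal normalised to negative control without GSH (% N_VALUE); triplicate wells.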
# [1] = metal salt concentration 1 mM, glutathione 0 mM
# [2] = metal salt concentration 1 mM, glutathione 0.2 mM
# [3] = metal salt concentration 1 mM, glutathione 2 mM
compound,measurement,setting,value
O=[N+]([O-])[O-].[Ag+] [silver nitrate],residual bioluminescent signal,"metal salt concentration 0.0001 mM, glutathione 0 mM",58.4 ± 11%
same,residual bioluminescent signal,"metal salt concentration 0.0001 mM, glutathione 0.2 mM",63.3 ± 6%
same,residual bioluminescent signal,"metal salt concentration 0.0001 mM, glutathione 2 mM",0.242 ± 0.17%
same,residual bioluminescent signal,"metal salt concentration 0.000243 mM, glutathione 0 mM",1.26 ± 0.36%
same,residual bioluminescent signal,"metal salt concentration 0.000243 mM, glutathione 0.2 mM",64.7 ± 3.9%
same,residual bioluminescent signal,"metal salt concentration 0.000243 mM, glutathione 2 mM",0.483 ± 0.34%
same,residual bioluminescent signal,"metal salt concentration 0.0005 mM, glutathione 0 mM",0.58 ± 0.43%
same,residual bioluminescent signal,"metal salt concentration 0.0005 mM, glutathione 0.2 mM",61.9 ± 10%
same,residual bioluminescent signal,"metal salt concentration 0.0005 mM, glutathione 2 mM",0.58 ± 0.29%
same,residual bioluminescent signal,[1],0.435 ± 0.38%
same,residual bioluminescent signal,[2],0.918 ± 0.47%
same,residual bioluminescent signal,[3],0.531 ± 0.3%
O=[N+]([O-])[O-].O=[N+]([O-])[O-].[Cu+2] [copper(II) nitrate],residual bioluminescent signal,"metal salt concentration 0.05 mM, glutathione 0 mM",84.5 ± 15%
same,residual bioluminescent signal,"metal salt concentration 0.05 mM, glutathione 0.2 mM",54.9 ± 3.8%
same,residual bioluminescent signal,"metal salt concentration 0.05 mM, glutathione 2 mM",0.483 ± 0.17%
same,residual bioluminescent signal,"metal salt concentration 0.125 mM, glutathione 0 mM",86.3 ± 9.3%
same,residual bioluminescent signal,"metal salt concentration 0.125 mM, glutathione 0.2 mM",19.4 ± 1.1%
same,residual bioluminescent signal,"metal salt concentration 0.125 mM, glutathione 2 mM",0.531 ± 0.34%
same,residual bioluminescent signal,"metal salt concentration 0.2 mM, glutathione 0 mM",65.3 ± 11%
same,residual bioluminescent signal,"metal salt concentration 0.2 mM, glutathione 0.2 mM",5.12 ± 2%
same,residual bioluminescent signal,"metal salt concentration 0.2 mM, glutathione 2 mM",0.628 ± 0.44%
same,residual bioluminescent signal,[1],0.628 ± 0.47%
same,residual bioluminescent signal,[2],0.338 ± 0.17%
same,residual bioluminescent signal,[3],0.435 ± 0.25%
O=[N+]([O-])[O-].O=[N+]([O-])[O-].[Zn+2] [zinc nitrate],residual bioluminescent signal,"metal salt concentration 0.5 mM, glutathione 0 mM",100 ± 3.4%
same,residual bioluminescent signal,"metal salt concentration 0.5 mM, glutathione 0.2 mM",29.7 ± 6%
same,residual bioluminescent signal,"metal salt concentration 0.5 mM, glutathione 2 mM",0.435 ± 0.25%
same,residual bioluminescent signal,[1],1.06 ± 0.55%
same,residual bioluminescent signal,[2],0.918 ± 0.74%
same,residual bioluminescent signal,[3],0.387 ± 0.17%
same,residual bioluminescent signal,"metal salt concentration 1.20 mM, glutathione 0 mM",0.387 ± 0.17%
same,residual bioluminescent signal,"metal salt concentration 1.20 mM, glutathione 0.2 mM",0.676 ± 0.36%
same,residual bioluminescent signal,"metal salt concentration 1.20 mM, glutathione 2 mM",0.676 ± 0.36%
same,residual bioluminescent signal,"metal salt concentration 2.5 mM, glutathione 0 mM",0.58 ± 0.29%
same,residual bioluminescent signal,"metal salt concentration 2.5 mM, glutathione 0.2 mM",0.87 ± 0.43%
same,residual bioluminescent signal,"metal salt concentration 2.5 mM, glutathione 2 mM",0.338 ± 0.34%
